Assay results from the supplement of paper PMC10849652.
About 8,800 targets were measured; listed, in parts, are those with a hit and a random draw of the rest. About 0.5% of all pairs of compound and target were hits. Values without a mark were called inactive.

Each target was assayed with NCC(=O)Nc1ccc(-n2nc(C(F)(F)F)cc2-c2ccc3c(ccc4ccccc43)c2)cc1 (assay: log2 fold change, soluble protein after heating vs DMSO (PISA); higher = thermal stabilisation; K562 lysate, 10 uM; active = over 0.2 and 3.5 SD of the protein, either way, in both replicates (recomputed)).
In short: (§1)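 Following dounce homogenisation of K562 pellets in PBS pH 7.4 with 1 mM MgCl2, crude extract at 1 mg/mL protein was incubated for 30 min with 10 μM compound. Aliquots were then heated for 3 min over 48°C-58°C and pooled, NP-40 was added to 0.5% at 4°C, and soluble protein was recovered as the supernatant at 21,000xg for 90 min. Channel-sum-equalised TMTpro 16plex LC-MS/MS quantified this protein. Each value, from duplicates, is a log-two fold change in thermal stability relative to solvent controls.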

Chain of UniProt O95793 (O95793 whole entry, looked up): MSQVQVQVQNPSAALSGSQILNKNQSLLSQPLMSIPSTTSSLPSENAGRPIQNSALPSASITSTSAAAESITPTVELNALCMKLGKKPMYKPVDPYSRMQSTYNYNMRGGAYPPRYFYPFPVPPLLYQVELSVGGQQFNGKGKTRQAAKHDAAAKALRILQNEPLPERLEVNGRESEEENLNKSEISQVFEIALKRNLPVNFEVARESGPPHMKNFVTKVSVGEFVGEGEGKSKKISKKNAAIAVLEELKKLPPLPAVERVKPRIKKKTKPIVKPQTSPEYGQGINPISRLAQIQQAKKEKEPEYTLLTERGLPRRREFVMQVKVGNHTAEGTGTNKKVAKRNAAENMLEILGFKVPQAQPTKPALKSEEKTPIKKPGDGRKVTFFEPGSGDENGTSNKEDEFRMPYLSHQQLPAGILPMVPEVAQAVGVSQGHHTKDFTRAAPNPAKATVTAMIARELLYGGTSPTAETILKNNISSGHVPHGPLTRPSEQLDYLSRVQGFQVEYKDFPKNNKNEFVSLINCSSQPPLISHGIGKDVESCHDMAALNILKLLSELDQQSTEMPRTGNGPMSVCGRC
Chain of UniProt Q9HBR0 (Q9HBR0 whole entry, looked up): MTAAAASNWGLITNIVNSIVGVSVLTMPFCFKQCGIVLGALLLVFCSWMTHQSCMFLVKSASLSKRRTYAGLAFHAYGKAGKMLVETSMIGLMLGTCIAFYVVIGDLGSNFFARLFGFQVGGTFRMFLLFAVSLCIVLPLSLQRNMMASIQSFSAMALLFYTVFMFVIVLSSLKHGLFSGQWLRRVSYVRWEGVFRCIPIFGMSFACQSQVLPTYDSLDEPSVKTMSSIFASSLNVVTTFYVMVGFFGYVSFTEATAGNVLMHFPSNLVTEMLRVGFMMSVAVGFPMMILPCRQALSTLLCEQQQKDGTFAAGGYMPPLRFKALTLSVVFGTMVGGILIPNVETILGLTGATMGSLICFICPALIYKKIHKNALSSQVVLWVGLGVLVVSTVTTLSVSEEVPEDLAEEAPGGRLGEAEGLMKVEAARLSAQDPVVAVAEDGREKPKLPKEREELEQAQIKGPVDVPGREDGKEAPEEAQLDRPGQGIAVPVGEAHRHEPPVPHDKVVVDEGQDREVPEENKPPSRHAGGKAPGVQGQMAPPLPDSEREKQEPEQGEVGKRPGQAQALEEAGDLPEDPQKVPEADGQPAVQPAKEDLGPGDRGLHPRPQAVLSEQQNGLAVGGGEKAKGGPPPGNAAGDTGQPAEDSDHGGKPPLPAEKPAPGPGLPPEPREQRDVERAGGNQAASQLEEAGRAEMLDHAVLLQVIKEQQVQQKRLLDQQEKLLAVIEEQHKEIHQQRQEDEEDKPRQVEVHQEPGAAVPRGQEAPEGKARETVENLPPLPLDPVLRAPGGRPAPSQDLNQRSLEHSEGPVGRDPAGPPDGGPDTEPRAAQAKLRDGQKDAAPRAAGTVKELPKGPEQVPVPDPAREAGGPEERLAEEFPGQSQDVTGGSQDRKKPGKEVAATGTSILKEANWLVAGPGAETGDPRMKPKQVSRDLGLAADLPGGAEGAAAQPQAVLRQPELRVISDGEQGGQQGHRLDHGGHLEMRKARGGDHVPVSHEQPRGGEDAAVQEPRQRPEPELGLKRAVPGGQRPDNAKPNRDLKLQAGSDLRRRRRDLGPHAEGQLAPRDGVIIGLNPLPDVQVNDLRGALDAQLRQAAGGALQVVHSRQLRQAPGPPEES
Chain of UniProt Q8NHG7 (Q8NHG7 whole entry, looked up): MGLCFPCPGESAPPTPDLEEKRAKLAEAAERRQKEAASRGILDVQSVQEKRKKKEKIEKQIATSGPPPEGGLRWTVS
Chain of UniProt P10124 (P10124 whole entry, looked up): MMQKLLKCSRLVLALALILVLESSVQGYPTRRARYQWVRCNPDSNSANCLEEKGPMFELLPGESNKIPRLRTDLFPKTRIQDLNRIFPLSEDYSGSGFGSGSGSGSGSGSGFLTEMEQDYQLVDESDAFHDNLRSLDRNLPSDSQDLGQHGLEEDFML
Chain of UniProt Q13043 (Q13043 whole entry, looked up): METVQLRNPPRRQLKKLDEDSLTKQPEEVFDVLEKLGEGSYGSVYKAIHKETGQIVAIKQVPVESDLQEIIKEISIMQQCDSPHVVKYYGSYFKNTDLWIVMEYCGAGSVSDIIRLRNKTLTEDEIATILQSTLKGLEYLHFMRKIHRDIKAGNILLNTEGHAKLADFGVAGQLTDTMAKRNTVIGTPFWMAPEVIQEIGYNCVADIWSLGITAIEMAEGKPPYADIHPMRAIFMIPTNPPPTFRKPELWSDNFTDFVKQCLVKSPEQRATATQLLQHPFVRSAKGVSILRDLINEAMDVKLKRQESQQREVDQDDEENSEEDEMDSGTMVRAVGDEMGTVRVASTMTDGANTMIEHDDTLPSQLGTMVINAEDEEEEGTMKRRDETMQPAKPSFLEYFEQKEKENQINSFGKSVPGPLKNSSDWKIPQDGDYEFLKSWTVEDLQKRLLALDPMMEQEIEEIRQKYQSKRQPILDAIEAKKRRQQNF
Chain of UniProt Q14849 (Q14849 whole entry, looked up): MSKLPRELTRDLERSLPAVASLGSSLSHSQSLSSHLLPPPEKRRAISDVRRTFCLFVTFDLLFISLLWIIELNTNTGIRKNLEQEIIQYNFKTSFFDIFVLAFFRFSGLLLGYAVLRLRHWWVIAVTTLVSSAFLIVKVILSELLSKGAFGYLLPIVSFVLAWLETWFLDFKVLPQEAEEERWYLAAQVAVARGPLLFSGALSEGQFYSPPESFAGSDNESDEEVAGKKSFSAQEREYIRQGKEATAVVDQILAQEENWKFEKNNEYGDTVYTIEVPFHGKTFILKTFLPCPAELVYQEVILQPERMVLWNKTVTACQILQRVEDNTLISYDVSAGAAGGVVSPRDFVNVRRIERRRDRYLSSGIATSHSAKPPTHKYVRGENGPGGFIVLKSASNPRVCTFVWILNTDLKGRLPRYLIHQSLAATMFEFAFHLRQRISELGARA
Chain of UniProt Q9UQE7 (Q9UQE7 whole entry, looked up): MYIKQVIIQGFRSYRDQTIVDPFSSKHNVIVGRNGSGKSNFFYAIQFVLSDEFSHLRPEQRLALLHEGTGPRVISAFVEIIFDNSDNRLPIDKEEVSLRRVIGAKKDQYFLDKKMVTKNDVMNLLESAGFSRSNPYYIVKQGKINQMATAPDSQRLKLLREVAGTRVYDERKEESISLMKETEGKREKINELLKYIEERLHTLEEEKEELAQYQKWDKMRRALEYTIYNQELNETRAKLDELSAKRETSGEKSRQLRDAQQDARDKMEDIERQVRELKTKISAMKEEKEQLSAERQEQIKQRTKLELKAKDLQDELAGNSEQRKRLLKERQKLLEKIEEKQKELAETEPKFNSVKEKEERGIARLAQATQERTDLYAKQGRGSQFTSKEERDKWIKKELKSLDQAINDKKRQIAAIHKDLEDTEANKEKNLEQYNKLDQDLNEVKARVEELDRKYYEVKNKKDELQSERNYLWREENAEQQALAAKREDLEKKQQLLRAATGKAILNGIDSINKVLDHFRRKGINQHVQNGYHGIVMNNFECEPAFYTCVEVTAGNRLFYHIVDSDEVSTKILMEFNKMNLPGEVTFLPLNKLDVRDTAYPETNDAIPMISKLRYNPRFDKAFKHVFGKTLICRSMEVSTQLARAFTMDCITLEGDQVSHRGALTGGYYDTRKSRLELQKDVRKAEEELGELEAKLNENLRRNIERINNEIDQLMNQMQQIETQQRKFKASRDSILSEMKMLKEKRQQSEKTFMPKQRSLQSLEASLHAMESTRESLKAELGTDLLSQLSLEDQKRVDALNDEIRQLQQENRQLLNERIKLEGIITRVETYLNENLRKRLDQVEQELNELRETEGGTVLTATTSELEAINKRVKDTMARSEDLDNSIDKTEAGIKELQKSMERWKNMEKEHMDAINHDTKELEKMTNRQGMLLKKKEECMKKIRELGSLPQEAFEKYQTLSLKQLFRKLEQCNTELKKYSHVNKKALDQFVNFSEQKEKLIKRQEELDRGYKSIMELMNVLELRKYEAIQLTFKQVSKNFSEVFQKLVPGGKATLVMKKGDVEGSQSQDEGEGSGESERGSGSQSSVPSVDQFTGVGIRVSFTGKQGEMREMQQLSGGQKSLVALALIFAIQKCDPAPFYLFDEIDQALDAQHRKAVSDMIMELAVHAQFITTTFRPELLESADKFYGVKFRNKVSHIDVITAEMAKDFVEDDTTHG
Chain of UniProt Q08AE8 (Q08AE8 whole entry, looked up): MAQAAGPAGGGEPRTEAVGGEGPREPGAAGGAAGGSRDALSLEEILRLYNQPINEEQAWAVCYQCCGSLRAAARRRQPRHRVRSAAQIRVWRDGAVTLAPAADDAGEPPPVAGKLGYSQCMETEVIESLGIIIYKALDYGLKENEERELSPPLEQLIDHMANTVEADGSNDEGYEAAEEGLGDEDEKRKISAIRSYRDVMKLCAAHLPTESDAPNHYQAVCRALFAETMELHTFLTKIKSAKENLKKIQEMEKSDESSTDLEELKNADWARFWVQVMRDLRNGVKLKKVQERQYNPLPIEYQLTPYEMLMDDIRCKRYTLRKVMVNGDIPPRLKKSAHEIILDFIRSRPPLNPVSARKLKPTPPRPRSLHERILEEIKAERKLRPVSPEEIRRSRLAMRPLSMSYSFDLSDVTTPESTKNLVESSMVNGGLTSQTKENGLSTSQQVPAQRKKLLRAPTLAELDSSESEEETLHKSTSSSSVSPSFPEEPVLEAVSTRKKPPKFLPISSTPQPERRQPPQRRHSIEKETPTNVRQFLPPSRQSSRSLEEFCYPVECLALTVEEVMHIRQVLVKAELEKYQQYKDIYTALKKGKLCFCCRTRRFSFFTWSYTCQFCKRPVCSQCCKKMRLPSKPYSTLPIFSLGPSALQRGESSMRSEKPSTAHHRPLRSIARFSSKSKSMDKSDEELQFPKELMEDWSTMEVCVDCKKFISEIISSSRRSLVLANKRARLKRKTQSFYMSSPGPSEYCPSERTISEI
Chain of UniProt O60225 (O60225 whole entry, looked up): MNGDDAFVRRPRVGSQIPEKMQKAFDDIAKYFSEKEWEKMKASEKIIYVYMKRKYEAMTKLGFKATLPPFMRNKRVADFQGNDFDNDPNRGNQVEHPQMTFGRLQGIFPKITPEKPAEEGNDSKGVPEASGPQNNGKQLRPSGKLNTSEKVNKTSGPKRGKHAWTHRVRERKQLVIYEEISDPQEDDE

Target | log2 fold change
SH3GL3 isoform 3 (UniProt Q99963) | 0.108
SLC38A10 (UniProt Q9HBR0) | -0.034
SPA17 (UniProt Q15506) | 0.049
SYK (UniProt P43405) | 0.135
SPR (UniProt P35270) | -0.037
SPIRE1 (UniProt Q08AE8) | 0.092
SURF2 (UniProt Q15527) | -0.01
SVIP (UniProt Q8NHG7) | 0.023
SMG5 (UniProt Q9UPR3) | 0.04
SRGN (UniProt P10124) | -0.073
TAF11 (UniProt Q15544) | -0.005
SNRPD2 (UniProt K7EJB5) | 0.119
SLC16A1 (UniProt P53985) | 0.004
SIN3B (UniProt O75182) | 0.195
TAF1B (UniProt Q53T94) | 0.673 (active)
SMC3 (UniProt Q9UQE7) | -0.023
STARD3 isoform 3 (UniProt Q14849) | 0.022
STAU1 (UniProt O95793) | 0.045
STK4 (UniProt Q13043) | 0.054
SSX5 isoform 2 (UniProt O60225) | -0.111
SPAG1 (UniProt Q07617) | 0.227
TAOK2 (UniProt Q9UL54) | 0.015
SNX6, A0A0A0MRI2 | -0.005
TARDBP (UniProt K7EN94) | 0.1
SNAP23 isoform 2 (UniProt O00161) | 0.146

Each target was assayed with O=C(CCCCCCC(=O)Nc1ccccc1)NO [vorinostat] in the same assay as above.
In short: as §1

Target | log2 fold change
SH3GL3 isoform 3 (UniProt Q99963) | -0.091
SLC38A10 (UniProt Q9HBR0) | 0.044
SLC12A6 isoform 2 (UniProt Q9UHW9) | 0.17
SYK (UniProt P43405) | -0.138
SLC39A13 (UniProt Q96H72) | -0.064
SPR (UniProt P35270) | -0.199
SHB (UniProt Q15464) | -0.356 (active)
SPIRE1 (UniProt Q08AE8) | 0.15
SZT2 (UniProt Q5T011) | 1.2 (active)
SRC isoform 2 (UniProt P12931) | 0.073
SMIM1 (UniProt B2RUZ4) | 0.177
SVIP (UniProt Q8NHG7) | 0.171
SMG5 (UniProt Q9UPR3) | -0.381 (active)
SRGN (UniProt P10124) | 0.132
SLC41A1 (UniProt Q8IVJ1) | 0.06
SNRPD2 (UniProt K7EJB5) | 0.493 (active)

Target | log2 fold change
STK17B (UniProt O94768) | -0.221
SLC16A1 (UniProt P53985) | -0.62 (active)
SMC3 (UniProt Q9UQE7) | 0.06
STARD3 isoform 3 (UniProt Q14849) | 0.065
STAU1 (UniProt O95793) | -0.035
STAU1 isoform 3 (UniProt O95793) | -0.076
SMARCA4 isoform 4 (UniProt P51532) | 0.166
STK4 (UniProt Q13043) | -0.134
SSX5 isoform 2 (UniProt O60225) | -0.059
SNAPC2 (UniProt Q13487) | -0.631 (active)
STK38L (UniProt Q9Y2H1) | -0.162
SNX6, A0A0A0MRI2 | -0.325 (active)
SMPD2 (UniProt O60906) | 0.261
SIX5 (UniProt Q8N196) | 0.162
SNAP23 isoform 2 (UniProt O00161) | -0.85 (active)
